From PubChem BioAssay (NCI)
Compounds without any hit were thinned out: in the full panel of roughly 83,000, 20% have a hit.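 Percent growth is the endpoint: 0 to 100 indicates growth inhibition (40 means 60% inhibition), 0 means no net growth, and negative values indicate cell death.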 A number with no mark means an inactive call. Active and inactive are the calls of the source. The calls were made as follows: active = growth percent below 10; inactive = the rest.

How the values were obtained:
Test in all cases: NCI-60 one-dose screen, 48 h (100 = growth as untreated, 0 = no growth, -100 = all killed)
Details in all cases: 10 µM unless noted
[1] = tested on: SK-MEL-2 melanoma
[2] = tested on: EKVX NSCLC
[3] = tested on: SN12C renal
[4] = tested on: UO-31 renal
[5] = tested on: TK-10 renal
[6] = tested on: ACHN renal
[7] = tested on: CAKI-1 renal
[8] = tested on: A498 renal
[9] = tested on: CCRF-CEM leukemia
[10] = tested on: MOLT-4 leukemia
[11] = tested on: SR leukemia
[12] = tested on: RPMI-8226 leukemia
[13] = tested on: OVCAR-8 ovarian
[14] = tested on: OVCAR-5 ovarian
[15] = tested on: OVCAR-4 ovarian
[16] = tested on: SK-OV-3 ovarian
[17] = tested on: IGROV1 ovarian
[18] = tested on: OVCAR-3 ovarian
[19] = tested on: HS 578T breast
[20] = tested on: NCI/ADR-RES ovarian

Row | Compound | growth [1] | growth [2] | growth [3] | growth [4] | growth [5] | growth [6] | growth [7] | growth [8] | growth [9] | growth [10] | growth [11] | growth [12] | growth [13] | growth [14] | growth [15] | growth [16] | growth [17] | growth [18] | growth [19] | growth [20]
1 | CCOC(=O)c1c(C)c2c(n1Cc1ccccc1)CSc1cc(C#N)c(=O)[nH]c1-2 | 92.2% [100 µM] | 67.1% [100 µM] | 80.6% [100 µM] | 85.6% [100 µM] | 40.5% [100 µM] | 49.3% [100 µM] | 58.9% [100 µM] | 92% [100 µM] | 90.4% [100 µM] | 118% [100 µM] | 54.8% [100 µM] | 82.4% [100 µM] | 88% [100 µM] | 120% [100 µM] | 98.8% [100 µM] | 98.6% [100 µM] | 95.5% [100 µM] | 75.7% [100 µM] | 51.9% [100 µM] | 58.5% [100 µM]
2 | O=C(O)CCCN1C(=O)CSC1=S | 104% | 103% | 94.9% | 87.9% | 131% | 108% | 104% | 105% | 99.6% | 98.4% | 103% | 98% | 105% | 106% | 102% | 109% | 103% | 105% | 98.9% | 103%
3 | O=C(Nc1ccc2[nH]ncc2c1)c1csc(Nc2ccccc2)n1 | 29.6% | 45.8% | 41.1% | 45.5% | 48.1% | 56.5% | 36.5% | 22.2% | 19.4% | 43.9% | 22.8% | 7.99% (active) | 35.9% | 64.5% | 61.6% | 50.7% | 54.9% | 13.1% | 38.3% | 16.5%
4 | C=CCn1c(SCC(=O)Nc2ccc(C(=O)/C=C/c3ccc(Cl)cc3)cc2)nnc1-c1ccc(Cl)c(Cl)c1 | 76.6% | 79.7% | 82.3% | 54.4% | 86.2% | 87.7% | 63.5% | 83.9% | 52.9% | 45.5% | 57% | -34.5% (active) | 75.6% | 90.5% | 86.7% | 85.7% | 76.4% | 83.8% | 90.8% | 83.9%
5 | Oc1cccc(-c2nc(-c3n[nH]c(=S)n3-c3ccccc3)cc3c2[nH]c2ccccc23)c1 | -9.51% (active) | 50.3% | 44.9% | 49.6% | 47.9% | 53% | 64.6% | -14.8% (active) | 21.3% | 26.2% | 19.2% | 17.8% | 24.7% | 73.1% | 56.8% | 37.3% | 24% | 3.83% (active) | 35.1% | 91.6%
6 | O=C(NC1CCCCCC1)c1ccc2c(=O)n3c(nc2c1)CCCCC3 | 112% | 107% | 97.8% | 99.8% | 104% | 108% | 108% | 99.5% | 98.8% | 128% | 116% | 87% | 101% | 111% | 76.2% | 108% | 94.2% | 110% | 83% | 91.3%
7 | CC1(C)CC[C@]2(CO)CC[C@]3(C)[C@H](CC[C@@H]4[C@@]5(C)CC[C@H](O)C(C)(C)[C@@H]5CC[C@]43C)[C@H]2[C@H]1O | 104% | 106% | 65.6% | 114% | 58.7% | 77.2% | 99.9% | 91.5% | 98.5% | 86.3% | 56.2% | 100% | 64.5% | 114% | 58.5% | 92.3% | 102% | 74.7% | 7.22% (active) | 80.8%
8 | COc1cc2c(c(OC)c1OC)CCC(c1cccc(C(=O)Nc3ccc([N+](=O)[O-])cc3)c1)O2 (stereo not given) | 43% | 55.4% | 51.1% | 29.3% | 57.8% | 40.7% | 50.5% | 25.5% | 15.1% | 4.06% (active) | 24.9% | 9.24% (active) | 42% | 84.3% | 40.7% | 78.4% | 72.2% | 56.5% | 77.1% | 38.2%
9 | CCOC(=O)c1cc(C(=O)c2cc(OC)cc(OC)c2)n2ncccc12 | 19.3% | 49.7% | 44.8% | 47.8% | 63.9% | 53.2% | 34.1% | -3.04% (active) | 24% | 32.6% | 32.3% | 28.9% | 38.2% | 92.2% | 71.4% | 19.6% | 56.4% | 0.928% (active) | 31.5% | 7.11% (active)
10 | CCCC[N+]1(C)CCN=C1Cc1ccccc1 (stereo not given) | 103% | 96.6% | 94.4% | 95.5% | 91.5% | 112% | 95.8% | 97.2% | 83.5% | 94.6% | 94.4% | 75.7% | 97.2% | 103% | 109% | 109% | 106% | 103% | 97.7% | 107%
11 | CCN1C(=O)N(CC)C2C1NC(=S)N2/N=C/C=C/c1cccs1 (stereo not given) | 64.1% | 55.1% | 30.2% | 44.9% | 70.3% | 42.4% | 36.5% | 18.4% | 12.1% | 20.4% | 17.8% | 25.4% | 17.2% | 33% | 57.3% | 43.7% | 24.5% | 2.01% (active) | 16.5% | 4.47% (active)
12 | CCOC(=O)c1c(Nc2nc3ccccc3s2)sc2c1CCC(=O)C2 | 103% | 42.8% | 36.8% | 52.7% | 29.1% | 29.9% | 42.8% | 59.1% | 16.9% | 20.8% | 0.365% (active) | 12.7% | 27.2% | 86.7% | 8.06% (active) | 99.5% | 44.7% | 49.7% | 41.1% | 87.3%
13 | C=C(CNCCc1ccc(O)cc1)[C@@H]1CC[C@]2(CO)CC[C@]3(C)[C@H](CC[C@@H]4[C@@]5(C)CCC(N)C(C)(C)[C@@H]5CC[C@]43C)[C@@H]12 (stereo not given in full) | -81.4% (active) | -62.8% (active) | -81.7% (active) | -98.9% (active) | -84.5% (active) | -71.9% (active) | -81.8% (active) | 64.5% | -26.8% (active) | -32.4% (active) | -43.9% (active) | -46.5% (active) | -56.8% (active) | 11.4% | -16.2% (active) | -6.7% (active) | -57.3% (active) | -53.5% (active) | -66% (active) | 60.4%
14 | COc1cc(C)cc(-c2c(-c3cc(N4CC(O)C4)nc(-c4cccnc4)n3)cnn2C)c1 | 113% | 91.7% | 77.8% | 76.7% | 99.5% | 66.5% | 94.5% | 72.8% | 78.9% | 94.6% | 88.3% | 77.7% | 92.7% | 99.9% | 88.7% | 118% | 120% | 101% | 80.5% | 83.1%
15 | O=C(Nc1ncc(Cc2ccccc2)s1)c1cc(-c2ccccc2)nc2ccccc12 | 105% | 98.1% | 104% | 78.7% | 98.1% | 99.4% | 93.7% | 103% | 95.4% | 95.6% | 105% | 95.7% | 98.4% | 98.6% | 108% | 96.7% | 87.3% | 104% | 92.6% | 87.8%
